MOR-DOR inv ag-1: inverse agonists of human mu-delta opioid receptor heterodimerization | inhibition, % at 9.3 µM | cell-based MOR-DOR heterodimer luminescence, inverse agonism | 340,000 tested, 0.21% active | AID 504357 | P35372+P41143; in the data active = inhibition above about 22%, passing the limit was not always enough;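 note: 0% = cells with DMSO and 100% = wells without cells with DMSO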
OPRM1-OPRD1 ag: agonists of human mu-delta opioid receptor heterodimerization. cells, OPRM1-OPRD1 heterodimerization, luminescence. activation, % at 9.3 µM. 340,000 tested, 0.3% active; in the data active = activation above about 18%;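 note: 0% = vehicle-treated cells and 100% = reference agonist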
HTR5A inv ag: HTR5A inverse agonism, opioid heterodimer counter-screen; 340,000 tested, 0.083% active; P47898; HTR5A cell line, luminescence; inhibition, % at 9.3 µM; in the data active = inhibition mostly above about 23%, no sharp cut-off; inactive = mostly below about 18%;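 note: 0% = cells with DMSO and 100% = no-cell wells with DMSO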
Target sequence (P47898 whole entry, looked up): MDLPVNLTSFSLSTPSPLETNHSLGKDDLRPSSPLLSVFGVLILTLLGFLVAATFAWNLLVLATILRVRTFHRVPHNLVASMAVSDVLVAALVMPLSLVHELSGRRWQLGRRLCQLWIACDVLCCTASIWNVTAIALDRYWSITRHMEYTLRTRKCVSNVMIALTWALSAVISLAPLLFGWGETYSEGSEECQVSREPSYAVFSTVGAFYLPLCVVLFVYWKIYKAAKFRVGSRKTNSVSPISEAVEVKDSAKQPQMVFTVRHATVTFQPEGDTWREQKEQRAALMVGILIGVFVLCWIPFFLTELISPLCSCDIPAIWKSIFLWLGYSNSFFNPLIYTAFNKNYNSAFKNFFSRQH
HTR5A ag: counter-screen for OPRM1-OPRD1 agonists: human HTR5A agonism; activation, % at 9.3 µM; AID 504692; 340,000 tested, 0.61% active; P47898; HTR5A agonist assay, luminescence, cell-based; in the data active = activation mostly above about 9.5%, no sharp cut-off; inactive = mostly below about 7.6%;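 note: 0% = cells with vehicle only and 100% = reference agonist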
MOR-DOR inv ag-2: opioid heterodimer inverse agonism, HTR5A counter-screen; shares compounds with HTR5A inv ag; U2OS counter-screen cells, complementation luminescence; inhibition, % at 9.3 µM; 190 tested, under 10 active;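 note: 0% = cells with DMSO and 100% = wells without cells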
HTR5A inv conf: HTR5A (human) inverse agonism, confirmation | shares compounds with HTR5A inv ag | HTR5A-expressing cells, luminescence | inhibition, % at 9.3 µM | 190 tested, under 10 active;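 note: 0% = cells with DMSO and 100% = no cells with DMSO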
An asterisk follows results filed as active; i = inactive; nt = no result shown. The list is not random: actives were taken first. Their share in the collection is about 1.1%. Unless noted, the rule behind the calls is not given here.

SMILES | MOR-DOR inv ag-1 | OPRM1-OPRD1 ag | HTR5A inv ag | HTR5A ag | MOR-DOR inv ag-2 | HTR5A inv conf
O=C(NN1C(=O)/C(=C/c2ccc(O)c(O)c2)SC1=S)c1ccccc1 | 30 | -6 | 31* | -8 | -173 | -2
N#CCCN=C(NS(=O)(=O)c1ccccc1)c1ccccc1 | 1 | 0 | 22* | -8 | -13 | -18
COc1ccc(N2CCN(CCNC(=O)Nc3ccc(C)c(Cl)c3)CC2)cc1 | -7 | 1 | -5 | 1 | nt | nt
COc1ccc(Cl)cc1C(=O)NNC(=O)COC(=O)CCN=C1NS(=O)(=O)c2ccccc21 | 29 | -6 | 71* | -29 | -20 | -138
Cc1ccccc1-n1c(=O)c2ccccc2n(CC(=O)NCc2ccco2)c1=O | 7 | -1 | 11 | 1 | nt | nt
Cc1ccc(-n2cc(CNC(C)Cn3cncn3)c(-c3ccc(F)cc3)n2)cc1 (stereo not given) | 6 | -1 | 3 | -1 | nt | nt
O=C(COC(=O)Cc1ccc(F)cc1)NCc1ccco1 | 2 | 0 | 34* | 1 | -37 | -15
Cc1sc(NC(=O)CS(=O)(=O)c2ccccc2)c(C#N)c1C | 5 | -1 | 41* | -16 | -15 | -8
O=C(NCCS(=O)(=O)N1CCN(c2ccccc2F)CC1)c1cccc(Br)c1 | -3 | 1 | 22 | -8 | nt | nt
COc1cccc(C(=O)Nc2ccc(N3CCN(C(=O)c4cccs4)CC3)cc2)c1 | 4 | -1 | 33* | -14 | i | -13
NC(=NCc1ccccc1)C(N=Nc1ccccc1)C(=O)NCc1ccccc1 (stereo not given) | 7 | -1 | 30* | -8 | -82 | -2
COc1cc(/C=C2\SC(=S)N(NC(=O)c3cccnc3)C2=O)ccc1O | 24 | -5 | 22* | -7 | -397 | -22
O=C(CCCCCN1C(=O)c2cccc3cccc(c23)C1=O)NCCCO | 12 | -2 | 32* | -9 | -22 | -10
CC(C)C1NC(=S)N(Cc2ccccc2)C1=O (stereo not given) | 9 | -1 | 9 | -2 | nt | nt
CCn1c(-c2ccc(-c3ccccc3)cc2)c[nH]c1=S | 0 | 0 | 33* | -10 | -309 | -11
FC(F)Oc1ccccc1NC(=S)NCCc1ccccc1 | -9 | 2 | 45* | -17 | i | -31
COc1ccc(S(=O)(=O)N(CC(=O)NCc2cccnc2)c2ccc(C)cc2)cc1OC | 6 | -1 | -10 | 10 | nt | nt
COCCn1c(SCC(=O)NNC(=O)c2cc(Cl)ccc2OC)nnc1-c1ccncc1 | 6 | -1 | 43* | -18 | -24 | -154
O=[N+]([O-])c1cccc(C=NNc2ccc3ccccc3n2)c1O | 11 | -2 | 35* | -9 | 13 | 47*
O=C1N[C@@H](Cc2ccccc2)COC(=O)[C@H](Cc2ccc(F)cc2)CC/C=C/C[C@@H]1CC(=O)N(CCO)Cc1ccccc1 | 2 | 0 | 37* | -2 | -52 | -8
COC(=O)c1cccc(C23CC4(C2)[C@H](CN(Cc2ccc(-c5ccccc5)cc2)[C@@H]4c2ccccc2)C3c2ccc(Cl)nc2)c1 (stereo not given in full) | 19 | -3 | -4 | 1 | nt | nt
NC(=O)c1ccc(NC(=O)CSc2nnc(-c3ccccn3)n2N)cc1 | 15 | -3 | -5 | 8 | nt | nt
Cn1c(NC(=O)c2cccc(Cn3cc(Cl)cn3)c2)nc2ccccc21 | -7 | 1 | -7 | 2 | nt | nt
O=C(NN1C(=O)/C(=C/c2ccc(O)c([N+](=O)[O-])c2)SC1=S)c1ccccc1Cl | 26 | -5 | 28* | -3 | -71 | 1
CN(C)c1ccc2nc3c(=O)[nH]c(=O)nc-3n(CC(O)C(O)C(O)CO)c2c1 (stereo not given) | 29 | -6 | 33* | -9 | 18 | 85*
SMILES | MOR-DOR inv ag-1 | OPRM1-OPRD1 ag | HTR5A inv ag | HTR5A ag | MOR-DOR inv ag-2 | HTR5A inv conf
CCCn1cc(CN2CCC(Cc3cccc(F)c3)(C(=O)OCC)CC2)c(C)n1 | 9 | -2 | -3 | 1 | nt | nt
CCOc1ccc(NC(=S)NC(=O)c2c(Br)cnn2C)c([N+](=O)[O-])c1 | 2 | 0 | 36* | 0 | -11 | -8
COc1ccc(NC(=O)CN(C)CC(=O)Nc2ccc3c(c2)CCC3)cc1 | 11 | -2 | -10 | -2 | nt | nt
Cc1ccc(N2CC(C(=O)OCC(=O)c3ccc(F)cc3)CC2=O)cc1 (stereo not given) | 3 | 0 | 8 | -3 | nt | nt
COc1ccccc1C1CC(=O)Oc2c(C(C)C)ccc(C)c21 (stereo not given) | -22 | 5 | -4 | 1 | nt | nt
CC(C)NC(=O)c1cnc(N2CCN(c3ccccn3)CC2)c2ccccc12 | 0 | 0 | 44* | 4 | -18 | 5
COC(=O)c1cc(S(=O)(=O)NCC2CCN(CCc3cccs3)CC2)cn1C | 6 | -1 | 41* | 0 | -21 | -2
Cc1ccccc1C1c2[nH]c3ccccc3c2C[C@H]2C(=O)N(C3CCN(Cc4ccccc4)CC3)CC(=O)N12 (stereo not given in full) | -11 | 2 | 32* | -9 | -22 | -3
COc1cc(C(CCN2CCOCC2)c2c(OC)cc(OC)c3c(-c4ccccc4)cc(=O)oc23)cc(OC)c1OC (stereo not given) | 1 | 0 | 17* | -5 | -7 | 2
C=CC[n+]1c(-c2ccc(Cl)cc2Cl)csc1Nc1c(C)n(C)n(-c2ccccc2)c1=O | 31 | -7 | 36* | -7 | -11 | -8
COc1cccc(/C=C(/C(=O)OCC(=O)NC2CCCCCCC2)c2ccccc2)c1 | -17 | 3 | -5 | 2 | nt | nt
Cc1cc(C)n2nc(C(=O)OCC(=O)Nc3ccc(C)c(S(=O)(=O)N4CCOCC4)c3)nc2n1 | 3 | -1 | 28* | -7 | -6 | -19
COCCN(C(=O)c1cc(-c2ccccc2Cl)nc2ccccc12)c1c(N)n(CC(C)C)c(=O)[nH]c1=O | 16 | -4 | 5 | -1 | nt | nt
N#C/C(=C(/O)COC(=O)c1ccc(O)cc1)c1nc2ccccc2[nH]1 | 10 | -2 | -9 | 3 | nt | nt
COc1cc(/C=C2/SC(=S)N(CC3CCCO3)C2=O)ccc1O (stereo not given) | -4 | 1 | 44* | -11 | -69 | 28
CC(C)Cn1c(-c2ccc(Br)cc2)c[nH]c1=S | 2 | 0 | 81* | -28 | -110 | 1
Cn1c2c(c(=O)n1-c1ccccc1)CSCC2 | -5 | 1 | 15 | 4 | nt | nt
CC(C)C(=O)NCCc1nc(-c2ccccc2Cl)no1 | 3 | 0 | 38* | 2 | -19 | 0
CC(=O)c1ccc(OCc2ccccc2)c(C)c1O | -41 | 7 | 28* | -10 | -47 | -1
Cc1ccc(S(=O)(=O)N2CCN(C(=O)CNC(=O)c3sc4ccccc4c3Cl)CC2)cc1 | -8 | 1 | -10 | 4 | nt | nt
COc1ccccc1-c1nnc(NC(=O)CCS(=O)(=O)c2ccccc2)o1 | 13 | -2 | 40* | -1 | -8 | 2
O=S(NCc1ccco1)C12CC3CC(CC(C3)C1)C2 (stereo not given) | 12 | -3 | 40* | -1 | -299 | -20
COc1ccc(Cc2nnc(SCC(=O)Nc3ccccc3C#N)o2)cc1 | 14 | -3 | -32 | 13 | nt | nt
CSc1ccc(NC(=O)NCc2ccccc2)cc1 | 10 | -2 | 31* | -1 | -22 | 7
CCN(CC(=O)Nc1c(F)cccc1F)C(=O)CCNC(=O)c1ccco1 | 3 | 0 | -14 | 1 | nt | nt

Screens (PubChem BioAssay)
